HSF-1 act = increases HSF-1 driven luciferase reporter signal. AID 504408. actives 1.7% (n = 300,000). NIH3T3-HGL HSF-1 luciferase reporter, MG132, 8 h; 100% = twice DMSO control signal. activation, % at 9 µM;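 active = mean replicate activation of at least 50% with a set share of replicates each reaching 50%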;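 also: 0% = median of the neutral control wells and 100% = twice that signal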
ARNT-TACC3 inh = disruptors of human ARNT/TACC3 interaction. AlphaScreen His-ARNT PAS-B/GST-TACC3 binding, luminescence; TACC3 fragment carries E629A point mutation. Q9Y6A5. actives 0.66% (n = 390,000). AID 623870. inhibition, % at 9.99 µM;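 active = mean inhibition of replicates at least 50% and at least half of replicates each reaching 50%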;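 also: 0% = complete ARNT plus TACC3 wells and 100% = ARNT alone without TACC3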
HSF1 inh = HSF1 inhibition; NIH3T3-HGL HSE-luciferase, MG132-induced, luminescence 8 h; stronger effect = lower value; actives 0.77% (n = 300,000); activity change, negative = inhibition, % at 7.5 µM (by protocol);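 active = more than half of replicate wells show activity change below -50%, luminescence cut by over half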;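 also: luciferase reports HSF-1 transcriptional activity via heat shock element; 0% = median of DMSO wells and -100% = zero luminescence signal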
HSP90 inh = inhibitors of HSP90 luciferase refolding in rabbit reticulocyte lysate. luciferase refolding luminescence, 3 h. inhibition, % at 5.6 µM. actives 0.91% (n = 290,000). AID 1789;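 active = inhibition above the screen-wide mean plus 3 SD, computed separately per campaign, cut at about 16% in these data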;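 also: 0% = DMSO wells and 100% = 60 µM geldanamycin wells; inhibitors lower the luminescence because luciferase stays unfolded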
HIF act = HIF pathway transcriptional activation | activation, % at 7.5 µM (by protocol) | actives 0.32% (n = 300,000) | U2OS HRE-luciferase reporter, luminescence; normalized: DMSO 0%, desferrioxamine 100%;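 active = mean activation of at least 10% of the iron chelator positive control signal, with at least half of replicates also reaching 10%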
ARNT Alpha ctr-1 = AlphaScreen artifact in ARNT/TACC3 counter-screen. shares compounds with ARNT-TACC3 inh. His-ARNT PASB-GST AlphaScreen artifact counter-screen, luminescence. AC50, µM (doses to about 68 µM), without a hit: at the highest dose activity change, negative = signal decrease. actives 50% (n = 1,200). AID 651705;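 active = every separate test run was called active for a drop in luminescence, with AC50 within twice the top valid dose, actives reach about 71 µM in these data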
ARNT Alpha ctr-2 = produces AlphaScreen artifacts in ARNT-TACC3 counter-screen | shares compounds with ARNT-TACC3 inh | Dual-tagged His-ARNT PASB-GST AlphaScreen artifact counter-screen | AC50, µM | actives 70% (n = 45) | AID 720564;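 active = luminescence drop, with half-maximal potency fitted within twice the sample's top valid dose, cut at about 70 µM in these data; inactive = the rest, including signal moving the wrong way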
Starred values were filed as active, the others as inactive; u = inconclusive; x = not tested or not shown; + = active, no number; [ ] = another dose, or the depositor's remark. Rows were chosen to be rich in hits. Some 3.1% of all compounds tested hit in one or more screens of this group.

SMILES	HSF-1 act	ARNT-TACC3 inh	HSF1 inh	HSP90 inh	HIF act	ARNT Alpha ctr-1	others
COc1cccc(NC(=O)C[C@@H]2CC[C@@H]3[C@@H](COc4ccc(NC(=O)C5CCCCC5)cc4C(=O)N3C)O2)c1	x	7.9	x	x	x	x
CO[C@@H]1CN(C)C(=O)c2cc(NC(=O)Nc3c(C)noc3C)ccc2OC[C@@H](C)N(CC2CC2)C[C@@H]1C	x	-10.3	x	x	x	x
CCNc1c([N+](=O)[O-])c(=O)oc2ccccc12	-0.1	0.0	-11.6	-2.8	-0.5	x
CC(=O)NC(c1ccco1)c1cc(F)c2cccnc2c1O (stereo not drawn)	x	57.5*	x	x	x	45.4µM*
O=C(NCCCn1ccnc1)C(=O)NCC(c1ccco1)N1CCN(c2ccc(F)cc2)CC1 (stereo not drawn)	-3.7	58.8*	-3.6	-2.4	0.3	-14.8%
COc1ccc(/C=C/C(=O)C(C(N)=O)=C2SCCS2)cc1	47.8	-2.6	13.5	0.9	2.3	x
COc1cc(/C=N/NC(=O)CCN2CCN(c3ccccc3)CC2)cc(OC)c1OC	-4.7	37.9*	-7.0	-3.8	-0.4	56.3µM*
COCCn1c(N)c(C(=O)NCc2cccs2)c2nc3ccccc3nc21	32.6	51.0*	8.2	14.5	0.2	-25.0%
C[C@H](CO)N1C[C@H](C)[C@H](CN(C)S(=O)(=O)c2ccc(F)cc2)OCCCC[C@H](C)Oc2ccc(NS(=O)(=O)c3cccs3)cc2C1=O	x	14.7	x	x	x	x
Cc1ccccc1C(=O)Nc1nnc(-c2ccco2)o1	3.6	61.6*	0.7	-0.4	-0.3	-32.7%
C[C@H]1CCCCO[C@H](CN(C)C(=O)Nc2ccc(F)cc2)[C@@H](C)CN([C@@H](C)CO)C(=O)c2cc(NS(=O)(=O)c3ccc(Cl)cc3)ccc2O1	x	+	x	x	x	-36.4%[38 µM]
CCC1CCCCN1S(=O)(=O)c1ccc(NC(=O)CSc2ncccc2C(=O)O)cc1 (stereo not drawn)	8.9	44.4*	-4.4	2.6	-0.4	13.7µM*
COc1ccc(-c2ccc3n(c2=O)C[C@@H]2[C@@H](CO)[C@H](C(=O)N4CCCCC4)[C@H]3N2C)cc1	x	-1.1	x	x	x	x
COC(=O)c1ccc(COc2ccccc2/C=C(\C#N)C(=O)Nc2ccccc2C)cc1	-4.7	18.8	-0.9	4.2	-0.2	x
Cc1nnc(NCc2ccco2)s1	6.5	0.6	-6.9	0.6	0.5	x
O=C1C2CCCCN2C(=O)N1CCCCN1CCN(c2cccc(Br)c2)CC1 (stereo not drawn)	0.1	+	4.7	-2.3	-0.6	-13.1%
Cc1cc2c(NC(=O)CC(C)(C)CC(=O)O)cccc2nn1	0.3	27.2*	4.1	-3.3	-0.6	-10.0%
CN(C)CCCNC(=O)C[C@@H]1C=C[C@H](NC(=O)Cc2cccnc2)[C@@H](CO)O1	x	-4.6	x	x	x	x
C[C@@H](NC(=O)C[C@H]1C=C[C@@H](NC(=O)CN2CCOCC2)[C@H](CO)O1)c1ccccc1	x	14.4	x	x	x	x
COc1cc(/C=C2\S/C(=N/S(=O)(=O)c3ccccc3)NC2=O)c([N+](=O)[O-])cc1OC	-1.7	9.7*	1.7	2.8	-0.2	-25.4%
O=C(Cc1ccccc1)NC(c1ccco1)c1ccc2cccnc2c1O (stereo not drawn)	x	x	x	x	x	x	ARNT Alpha ctr-2=8.67*
Cc1cc(C)c(S(=O)(=O)N2CCCC2=O)c(C)c1N(C)S(C)(=O)=O	-14.7	9.2*	4.1	-3.2	-0.2	-5.4%
O=C(C1=C(O)C(=O)N(Cc2ccccc2)C1c1ccncc1)c1ccco1 (stereo not drawn)	-1.0	21.0*	-5.1	2.2	-37.4	-3.3%
Cc1cccc[n+]1CC(=O)Nc1ccccc1	-5.5	x	-5.1	0.7	-0.2	x
CCCNC(=O)Nc1ccc2c(c1)C(=O)N(C)C[C@@H](OC)[C@H](C)CN(C(=O)C1CCC1)[C@@H](C)CO2	x	-9.9	x	x	x	x
SMILES	HSF-1 act	ARNT-TACC3 inh	HSF1 inh	HSP90 inh	HIF act	ARNT Alpha ctr-1	others
CN(C)C(=O)[C@@H]1[C@@H](CO)[C@@H]2Cn3c(ccc(C4=CCCCC4)c3=O)[C@H]1N2Cc1ccccc1	x	-6.4	x	x	x	x
CC(C)C(=O)NC(c1cccc([N+](=O)[O-])c1)c1ccc2cccnc2c1O (stereo not drawn)	-20.1	63.0*	-18.4	10.9	94.5*	16.8µM*
CNC[C@H]1Oc2c(NS(=O)(=O)c3ccc(C)cc3)cccc2C(=O)N([C@H](C)CO)C[C@@H]1C	x	-6.0	x	x	x	x
Cc1cccc(C(=O)Nc2nnc(-c3ccncc3)o2)c1	-3.2	61.6*	-4.8	-0.9	-0.7	-27.2%
Cc1cccnc1Nc1nc(-c2ccccn2)cs1	350.0*	68.6*	217.8	9.8	181.8*	5.29µM*
Cc1ccc(CCNC(=O)c2cc(C)nn2-c2ccccc2)cc1	31.0	-6.4	3.6	1.9	-0.2	x
O=C(Nc1ccccc1C(F)(F)F)c1cc(-c2ccco2)on1	19.9	x	4.8	-3.2	1.0	x
CCC(=O)Nc1ccc2c(c1)C(=O)N(C)C[C@H](OC)[C@@H](C)CN(C(=O)COC)[C@@H](C)CO2	x	-22.0	x	x	x	x
Cc1cc(OCC(=O)NCCCn2ccnc2)c2c(C)cc(=O)oc2c1	-11.3	1.6	-4.0	-4.2	-0.5	x
COc1ccc(NC(=O)CSc2nnc(-c3ccccn3)n2N)cc1	-5.2	55.1*	0.2	0.2	0.2	-33.8%
C[C@@H]1CN([C@H](C)CO)C(=O)c2cc(NC(=O)Nc3ccc(C(F)(F)F)cc3)ccc2O[C@@H](C)CCCCO[C@@H]1CN(C)Cc1ccc2c(c1)OCO2	x	56.4*	x	x	x	25.5µM*
CC(C)CC(=O)NC(c1cccs1)c1ccc2cccnc2c1O (stereo not drawn)	15.5	x	15.6	10.3	68.4*	x	ARNT Alpha ctr-2=6.98*
COc1ccc(NC(=O)Nc2ccc3c(c2)CC(=O)N([C@H](C)CO)C[C@H](C)[C@@H](CN(C)Cc2ccc(Oc4ccccc4)cc2)O3)cc1	x	54.6*	x	x	x	18.7µM*
Cc1noc(C)c1S(=O)(=O)N(C)C[C@@H]1OCCCC[C@@H](C)Oc2ccc(NC(=O)Nc3ccc(C(F)(F)F)cc3)cc2C(=O)N([C@H](C)CO)C[C@H]1C	x	31.1	x	x	x	x
Cc1noc(C)c1NC(=O)N(C)C[C@H]1OCCCC[C@H](C)Oc2ccc(NC(=O)Nc3cccc4ccccc34)cc2C(=O)N([C@H](C)CO)C[C@@H]1C	x	-18.5	x	x	x	x
Cc1cccc(C(=O)Nc2nnc(-c3ccco3)o2)c1	5.5	56.2*	1.5	0.3	0.0	-35.5%
CC(C)C(=O)NC(c1ccco1)c1ccc2cccnc2c1O (stereo not drawn)	x	53.4*	x	13.2	21.9*	28.5µM*	ARNT Alpha ctr-2=9.4*
COc1ccc(N=Cc2sc3ccccc3c2Cl)cc1	-44.9	7.8	u	0.6	1.7	x
O=S(=O)(N[C@@H]1CC[C@H](CCn2cc(-c3ccccc3F)nn2)O[C@H]1CO)c1ccc(Cl)cc1	x	6.3	x	x	x	x

High-throughput results as filed in PubChem.
